Inconclusive results are not listed. The source made the active and inactive calls. The call rests on the fitted dose curve; in most records, active means well fitted cell-killing curve with a large enough effect in the repeat runs; inconclusive means weak or mixed curves; inactive means flat fitted curve, though single readings scatter.
assay: qHTS RealTime-Glo MT Cell Viability Assay in HepG2 cells - 16 hour (AID 1224885); details: RealTime-Glo luminescence; series mostly up to 76.8 µM; activity change, negative = cytotoxic: at the top concentration; further: nearly all actives have a fitted effect of over 50% in size
Excerpt: U.S. Tox21 Program National Center for Advancing Translational Sciences [NCATS] NIH Chemical Genomics Center [NCGC] U.S. Environmental Protection Agency [EPA] National Institutes of Environmental Health Sciences [NIEHS] National Toxicology Program [NTP] U.S. Food and Drug Administration [FDA] Tox21 Assay Overview: Measure of cell viability is critical in the cell-base assay. Analysis of cell viability is necessary for the characterization of cell responses to cytotoxic drugs and environmental stress. A RealTime-Glo MT Cell Viability Assay to monitor cell viability in real time of continues cell culture during 40 hours of compound treatment was used to screen Tox21 10K library compounds in HepG2 cells. The RealTime-Glo MT Cell Viability Assay is a nonlytic, homogeneous, bioluminescent method to measure cell viability in real time using a simple, plate-based method. The assay involves adding NanoLuc luciferase and a cell-permeant prosubstrate to cells in culture. Viable cells reduce the proprietary prosubstrate to generate a substrate for NanoLuc luciferase. This substrate diffuses from cells into the surrounding culture medium, where it is rapidly used by the NanoLuc Enzyme to produce a luminescent signal. The signal correlates with the number of viable cells, making the assay well suited for cytotoxicity studies.
Tox21 Assay Protocol Summary: The mixture of HepG2 cell suspension and reagents were dispensed at 600cells/6 ul/well in 1536-well tissue culture treated black solid bottom plates using a Multidrop dispenser. After the assay plates were incubated at a 37 C/5% CO2 incubator for 5 hours, 23 nL of compounds dissolved in DMSO, positive and negative controls was transferred to the assay plate by a pintool work station. The plates were incubated at 37 C for 40 hours. The luminescence intensity were measured at 0h, 8h, 16h, 24h, 32h and 40h time points using ViewLux plate reader during compound treatment.
On the % scale 0 is the no-effect control and ±100 the full control effect; potency means the concentration at half of the fitted maximal effect.

SMILES | activity change, negative = cytotoxic | Potency
CN1C[C@H]2c3ccccc3Oc3ccc(Cl)cc3[C@@H]2C1 | -14.4% [at 35.3 µM] (inactive) | –
C=C1[C@H]2CC[C@@H]3[C@H]2C(C)(C)CCC[C@]13C | 2.88% (inactive) | –
COC(C)(C)CCO | 1.18% (inactive) | –
Nc1ncn([C@H]2C[C@H](O)[C@@H](CO)O2)c(=O)n1 | 1.83% [at 35.3 µM] (inactive) | –
CC(C)Nc1ccc(NC(C)C)c2c1C(=O)c1ccccc1C2=O | -17.5% [at 35.3 µM] (inactive) | –
NCCCN1CCOCC1 | 0.762% (inactive) | –
COCC(C)OC(C)=O (stereo not given) | 1.11% (inactive) | –
c1ccc(C(O[C@H]2CCCN(CCc3ccc4c(c3)OCO4)C2)c2ccccc2)cc1 | -7.19% [at 35.3 µM] (inactive) | –
C#Cc1cccc(Nc2ncnc3cc(OCCOC)c(OCCOC)cc23)c1 | -19.5% [at 35.3 µM] (inactive) | –
CN(C)CCN(Cc1ccsc1)c1ccccn1 | 0.385% [at 35.3 µM] (inactive) | –
CN(C)c1ccc(CCO)cc1 | 1.78% (inactive) | –
Cc1cccc(Nc2ccccc2)c1 | -23.6% (inactive) | –
CC(=O)OC[C@H]1O[C@@H](n2ncc(=O)[nH]c2=O)[C@H](OC(C)=O)[C@@H]1OC(C)=O | -3.29% [at 35.3 µM] (inactive) | –
CCCCCCCCCCCCCCOS(=O)(=O)O | 0% (inactive) | –
O=C(O)c1ccccc1Cl | -1.65% (inactive) | –
C[N+]1(C)CCC(OC(=O)C(O)(c2ccccc2)C2CCCC2)C1 (stereo not given) | 5.08% [at 35.3 µM] (inactive) | –
C#CCN(C)CCCOc1ccc(Cl)cc1Cl | -7.51% [at 35.3 µM] (inactive) | –
CN1CCC(=C2c3ccccc3Sc3ccccc32)CC1 | -17% [at 35.3 µM] (inactive) | –
CC(C)=CCC/C(C)=C/CC/C(C)=C/CO | -11.4% (inactive) | –
Nc1cccc(S(=O)(=O)c2cccc(N)c2)c1 | -8.98% (inactive) | –

SMILES | activity change, negative = cytotoxic | Potency
CCCCCCCC#N | 0.333% (inactive) | –
Nc1ccc(S(=O)(=O)Nc2ccccc2)cc1 | -0.46% [at 35.3 µM] (inactive) | –
C/C=C/C=C/CO | -3.05% (inactive) | –
CC(C)Cc1ccc(C(C)C(=O)OCc2ccccn2)cc1 (stereo not given) | -9.51% [at 35.3 µM] (inactive) | –
CCCCCCCCO[C@@H]1O[C@H](CO)[C@@H](O)[C@H](O)[C@H]1O | -0.29% (inactive) | –
COC(=O)C1=C(C)NC(COC(N)=O)=C(C(=O)OC(C)C)C1c1cccc(Cl)c1Cl (stereo not given) | – | 23.9 µM (active)
COC(=O)c1ccc(I)cc1S(=O)(=O)NC(=O)Nc1nc(C)nc(OC)n1 | 5.07% (inactive) | –
CN1Cc2cc(C(=O)N3CCC(C4CCNCC4)CC3)ccc2NC(CC(=O)O)C1=O (stereo not given) | 3.06% [at 35.3 µM] (inactive) | –
CCCCCCCN | -0.901% (inactive) | –
C1CCCNCCC1 | -3.65% (inactive) | –
CCCn1cnc2c1c(=O)n(CCCCC(C)=O)c(=O)n2C | 0.887% [at 35.3 µM] (inactive) | –
CCOc1ccc(N=Nc2ccc(/C=C/c3ccc(N=Nc4ccc(OCC)cc4)cc3S(=O)(=O)O)c(S(=O)(=O)O)c2)cc1 | -25.5% (inactive) | –
CNCCCN1c2ccccc2CCc2ccccc21 | -23.4% [at 35.3 µM] (inactive) | –
Cc1ncc(CO)c(C=O)c1O | 0.131% [at 35.3 µM] (inactive) | –
CNC(=O)CN(CCN(CCN(CC(=O)[O-])CC(=O)NC)CC(=O)[O-])CC(=O)[O-].O.[Gd+3] | 4.06% [at 35.3 µM] (inactive) | –
O=[N+]([O-])c1cccc(S(=O)(=O)O)c1 | -13.1% (inactive) | –
C/C=C(/C(=C/C)c1ccc(OC(C)=O)cc1)c1ccc(OC(C)=O)cc1 | 1.92% [at 35.3 µM] (inactive) | –
COc1ccc2cccc(CCNC(C)=O)c2c1 | -13.8% [at 35.3 µM] (inactive) | –
CC(=O)c1ccc2c(c1)N(CCCN1CCC(CCO)CC1)c1ccccc1S2 | -24.3% [at 35.3 µM] (inactive) | –
CC1=CCCC(C)(C)C12CCC(C)O2 (stereo not given) | 3.49% (inactive) | –

— PubChem BioAssay (Tox21)
